Assay results taken from PubChem BioAssay (NCI).
The panel holds about 83,000 compounds, 20% with a hit somewhere; the sample as a whole holds those more often.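 For each line, cells grew in 96-well plates with the test compound present at a single concentration for 48 hours.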 A number with no mark means an inactive call. Activity calls are given as the source filed them. The calls were made as follows: active = growth percent below 10; inactive = the rest.

Each compound was assayed on KM12 colon (assay: NCI-60 one-dose screen, 48 h (100 = growth as untreated, 0 = no growth, -100 = all killed)). Conditions: 10 µM.

SMILES | growth
c1ccc([C@H]2CN3CCSC3=N2)cc1 | 109%
NC(=O)SCC(=O)Nc1ccc(S(N)(=O)=O)cc1 | 101%
Cc1nc2ccc(CN(C)c3ccc(C(=O)N[C@@H](CCC(=O)O)C(=O)O)s3)cc2c(=O)[nH]1 | 73.4%
COc1ccc(OC)c(/C=C/c2nc(SCc3ccccc3)n(-c3ccc(Cl)cc3)n2)c1 | 31.1%
COc1cc(Cc2cc(-c3ccc(Cl)cc3)n[nH]c2=O)ccc1O | 105%
CN(C)C(=S)N/N=C\C=N/NC(=S)N(C)C | 81.5%
COc1ccc(N=C2C(=Nc3ccc(OC)cc3)N(c3ccc(N(C)C)cc3)C(=S)N2c2ccc(OC)cc2)cc1 | 86.8%
COC(=O)[C@@H]1[C@H](O)[C@H](C)[C@H](O)[C@@](C)(O)/C=C\C=C(C)C(=O)Nc2c(C)c(OC(C)=O)c3c(c2O)C(=O)C(C)=C2OCOC(=C23)C(C)=C[C@@](C)(O)[C@H](O)[C@@H](C)[C@H]1OC(C)=O | 112%
COc1cccc(C2C3=C(COC3=O)N(CCO)c3cc(OC)ccc32)c1 (centres undefined) | -5.83% (active)
CCc1ccc2c(c1)N(CCO)C1=C(C(=O)OC1)C2c1ccccc1 (centres undefined) | 76.1%
CO/N=C(/C(=O)NC1C(=O)N2C(C(=O)O)=C(COC(N)=O)CSC12)c1ccco1 (centres undefined) | 113%
COc1ccc(N2C(=O)C3c4[nH]c5ccc(OCc6ccccc6)cc5c4C4CCC(C(C)C)CC4C3C2=O)cc1 (centres undefined) | 105%
CCN(CC)CCNC(=O)c1ccc(NC(C)=O)cc1 | 108%
CCOC(=O)C1CCc2c(ccc3ccccc23)N1CCC#N (centres undefined) | 94.9%
CN(C)CCN1C(=O)c2cccc3cc(N)cc(c23)C1=O | 28.8%
COc1ccc2c(c1)nc(N)c1c3cccnc3cn21 | 17.1%
CN1CC[C@@H](c2c(O)cc(O)c3c(=O)cc(-c4ccccc4Cl)oc23)[C@@H](O)C1 | -34% (active)
O=C(/C=C/c1cc2ccccc2[nH]c1=O)c1ccc2c(c1)OCO2 | 92.3%
CCCC1(CC(=O)O)OCCc2c1[nH]c1ccccc21 (centres undefined) | 102%
C=C(Cl)[C@@](Cl)(CBr)CC[C@@H](Br)C(C)(C)Cl | -94.2% (active)

SMILES | growth
CC[C@H](C)C(=O)O[C@H]1CCC=C2C=C[C@H](C)C(CCC3C[C@@H](O)CC(=O)O3)[C@H]21 (some centres undefined) | 103%
CC1CN(Cc2ccccc2)C(=O)NC1=O (centres undefined) | 113%
Cc1cccc2c(NCCN(C)C)c3cccc(C(=O)NCCN(C)C)c3nc12 | -27.6% (active)
O=C(CCCCCCC(=O)Nc1cccnc1)NO | 6.19% (active)
O=C1OCC2=C1C(c1cccc(Br)c1)c1cc3c(cc1N2CCO)CCC3 (centres undefined) | -47.5% (active)
O=C(CNC(=O)OCc1ccccc1)NCC(=O)Oc1ccc([N+](=O)[O-])cc1 | 102%
CC(C)C[C@H](NC(=O)[C@H](Cc1cccc2ccccc12)NS(=O)(=O)c1cccc2cccnc12)B(O)O | -73.8% (active)
Cc1cc(C)c(NC(=O)c2sc3nc4c(cc3c2N)C(=O)CCC4)c(C)c1 | 27.3%
COc1cc(NC(=O)CSc2nc3ccccc3c(=O)n2CCc2ccccc2)cc(OC)c1OC | 7.82% (active)
CCOCCOCCOCCOCCOCCOCCOCCOCCOCCO (tested in a mixture with another compound) | -18.3% (active)
COc1cc(OC)cc(-c2cncn2-c2ccc(-c3nc4cc(OC)cc(OC)c4s3)cc2)c1 | 38.5%
COc1ccc(OC)c2c1C(=O)CC2C (centres undefined) | 103%
Nc1ncn(C2OC(CO)C(O)C2O)c(=O)n1 (centres undefined) | -15.8% (active)
N#Cc1c(C#N)c(SSc2c(C#N)c(C#N)c(N)n2-c2ccccc2)n(-c2ccccc2)c1N | 106%
CCCCCCCCCCCCCCCCCCOCC(COCCOCC[N+]1(CCCCCC(=O)[O-])CCCC1)Oc1ncccn1 (centres undefined) | 15.2%
O=C1NC(=O)N(Cc2ccccc2)CC1Br (centres undefined) | 106%
C=C(NC(=O)C(=C)NC(=O)c1csc(C2=NC3c4csc(n4)C4NC(=O)c5csc(n5)C(C(C)(O)C(C)O)NC(=O)C5CSC(=N5)/C(=C/C)NC(=O)C(C(C)O)NC(=O)c5csc(n5)C3(CC2)NC(=O)C(C)NC(=O)C(=C)NC(=O)C(=C)NC(=O)C(C(C)C)NC2C=Cc3c(C(C)O)cc(nc3C2O)C(=O)OC4C)n1)C(N)=O (centres undefined) | -88.1% (active)
O=C1ON=[N+](c2ccc(Cc3ccc([N+]4=NOC(=O)C4CN4CCOCC4)cc3)cc2)C1CN1CCOCC1 (centres undefined) | 54.3%
C/C(=N\Nc1nc2ccccc2s1)c1ccncn1 | 39.1%
